Assay outcomes (PubChem BioAssay)
Tau fluor cs – counter-screen for tau fibril formation inhibitors | AID 1463 | 280,000 tested, 0.93% active | tau K18 P301L Alexa594 fluorescence, heparin fibrillization | Potency, µM (titrated, usually from 57.7 µM), for the others: top-dose activity change, negative = decrease; also: potency is read from the fitted curve at half-maximal effect; nearly all actives have a fitted effect of over 55% in size
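Human tau K18 P301L (15 uM unlabeled, 0.24 uM Alexa 594-labeled) in 100 mM sodium acetate pH 7 with 20 uM heparin, 6 hr at 37 C. ThT 30 uM added, 1 hr ambient; Alexa 594 FP and total fluorescence read at 555/632 nm.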
G9a inh – inhibitors of human histone lysine methyltransferase G9a | Q96KQ7 | Potency, µM (titrated, usually from 102 µM), for the others: at the top dose activity, negative = inhibition, actives largely listed as inhibitors | G9a H3K9 monomethylation, AlphaScreen, 2 h | AID 504332 | 350,000 tested, 8.8% active; also: potency is read from the fitted curve at half-maximal effect; nearly all actives have a fitted effect of over 75% in size
Target sequence (Q96KQ7 913-1193 limits assumed): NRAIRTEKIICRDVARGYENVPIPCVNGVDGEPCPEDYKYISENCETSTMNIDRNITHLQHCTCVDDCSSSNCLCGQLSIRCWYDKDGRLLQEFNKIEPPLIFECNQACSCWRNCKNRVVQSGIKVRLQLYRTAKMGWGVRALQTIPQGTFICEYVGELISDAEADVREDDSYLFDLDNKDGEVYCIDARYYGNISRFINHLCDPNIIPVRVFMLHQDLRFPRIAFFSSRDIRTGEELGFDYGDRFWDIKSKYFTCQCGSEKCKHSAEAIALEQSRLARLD
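Chemiluminescent proximity detection of H3K9 monomethylation, read after 10 min bead incubation in the dark. Reaction: 20 nM G9a, 500 nM biotin-H3K9 peptide, 20 uM SAM cofactor, 2 h, room temperature, following 15 min enzyme-compound preincubation.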
Tau ThT inhib – blocks human tau fibril formation measured by thioflavin T; Potency, µM (highest dose often 57.4 µM), for inactives: at the top dose activity, negative = inhibition, hits mostly inhibitors; recombinant tau K18 P301L (four-repeat tau fragment), heparin-induced fibrillization, ThT fluorescence; 270,000 tested, 2.1% active; AID 1460; P10636; also: potency is read from the fitted curve at half-maximal effect; nearly all actives have a fitted effect of over 55% in size
Target sequence (P10636 561-689 P618L limits assumed): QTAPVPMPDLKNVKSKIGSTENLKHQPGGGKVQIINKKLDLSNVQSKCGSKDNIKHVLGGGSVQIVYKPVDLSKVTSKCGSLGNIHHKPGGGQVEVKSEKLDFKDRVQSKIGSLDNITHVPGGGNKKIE
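K18 P301L tau (15 uM + 0.24 uM Alexa 594-tagged), heparin 20 uM, NaOAc pH 7, 6 h 37 C; ThT 30 uM, 1 h RT, ex 450/em 510 nm.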
Tau fibril FP – blocks human tau fibril formation measured by polarization; P10636; Potency, µM (highest dose often 57.7 µM), for inactives: top-dose activity, negative = inhibition, usual class: inhibitors; K18 P301L tau heparin fibrillization, Alexa594 FP, 6 h; 280,000 tested, 0.39% active; AID 1468; also: potency is read from the fitted curve at half-maximal effect; nearly all actives have a fitted effect of over 55% in size
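FP of Alexa 594-tau after heparin (20 uM) induction. Substrate: human K18 P301L, 15 uM unlabeled, 0.24 uM labeled. Buffer 100 mM sodium acetate pH 7. 6 hr, 37 C.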
FBPA coupling cs – counter-screen for Giardia aldolase inhibitors: coupling enzyme system; coupling enzyme system counterscreen, AmpLite Red fluorescence; activity change, negative = inhibition, % at 58.2 µM, hits read low; 290,000 tested, 0.67% active; AID 2472; in the data active = activity change below about -30%
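First, compound is pin-transferred into glyceraldehyde-3-phosphate coupling-enzyme reagent at 57.5 uM final and held 10 min at RT. Next, substrate, coupling system and AmpLite Red are added. After 20 min RT, fluorescence (525/598 nm) is read.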
Sfp inh – blocks B. subtilis Sfp PPTase activity; Q9F4F7; Biochemical Sfp PPTase activity, qHTS; Potency, µM, for inactives: largest response in the series, negative = inhibition, usual class: inhibitors; 310,000 tested, 3.5% active; AID 1490;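 also: the enzyme is Sfp with the accession as filed and its product quenches rhodamine fluorescence; potency is read from the fitted curve at half-maximal effect; 0% = enzyme reaction without inhibitor and -100% = no enzyme wells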
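Sfp 15 nM + cpd, 15 min RT; start w/ rhodamine-CoA 5 uM, BHQ-2-YbbR 12.5 uM (final); 50 mM Hepes pH 7.6, 10 mM MgCl2, 0.01% NP-40, 0.01% BSA; read 525/598 nm at 0 and 30 min.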
* marks the source's active call; other numbers are inactive results; ? = inconclusive; · = no result given; [ ] = dose if it differs, or a comment. Most compounds without a hit are left out; they make up all but 11% or so of the library. Unless noted, calls follow the shape of the dose curve; as a rule, active = well fitted curve in the direction sought with a large enough effect; inconclusive = small, poorly fitted or top-dose-only effect, or another doubt; inactive = no such curve, though single readings can be large; an effect the other way counts as inactive or inconclusive. Unless noted, % is scaled to controls: 0 for no effect and ±100 for the full control effect.

SMILES | Tau fluor cs | G9a inh | Tau ThT inhib | Tau fibril FP | FBPA coupling cs | Sfp inh
Cc1cccc(N2CCN(Cc3cc(=O)oc4cc(C)ccc34)CC2C)c1 (centres undefined) | -17% | -31%[59 µM] | ? | -9% | · | ·
Cc1ccc(S(=O)(=O)N2CCN(C(=O)C(Cc3ccccc3)NC(=O)c3ccccc3)CC2)cc1 (centres undefined) | · | -1%[59 µM] | · | · | · | ·
Cc1nc2scc(-c3cccs3)c2c(=O)n1CC(=O)O | 0% | -3%[59 µM] | -4% | 0% | 8 | -20%
COc1cc(/C=N/NC(=S)Nc2cccc(S(=O)(=O)N(C)C)c2)cc(OC)c1O | ? | 3%[59 µM] | ? | ? | -5 | -2%
Cc1ccc(-c2c(=O)n(O)c3ccccc3[n+]2[O-])cc1 | · | 50µM* | · | · | -4 | 11%
Cc1nc(NC(=O)c2ccc([N+](=O)[O-])cc2Cl)sc1C(=O)N(C)C | -18% | ? | ? | ? | -4 | 40µM*
CCCCn1c(CCC(=O)O)nc2cc(S(=O)(=O)N(C)C)ccc21 | 3% | 5% | 3% | 2% | 2 | 13%
Cc1c(CCO)c(=O)n(-c2ccccc2)n1S(=O)(=O)c1ccc(Cl)cc1 | -2% | 25µM* | -9% | 10% | -1 | -7%
CC[C@H](C)[C@@H](NC(=O)O[C@@H]1C(=O)c2ccc(OC)cc2O[C@H]1c1cccc(C(F)(F)F)c1)C(=O)OC | -7% | · | -2% | 1% | -2 | 2%
O=C(N/N=C/c1ccc([N+](=O)[O-])cc1)c1ccc(COc2ccccc2-c2ccccc2)cc1 | 13µM*[quencher] | -26% | ? | 3% | 0 | 13%
O=C(CSc1nnc(-c2ccc(O)cc2)n1Cc1ccco1)c1cccs1 | -22% | ? | ? | -13% | 0 | ?
COc1ccc(C2C(C(=O)c3ccc(C)o3)=C(O)C(=O)N2Cc2ccco2)cc1OC (centres undefined) | · | · | · | · | · | 45µM*
CCOc1ccc(-c2nc(CNC(=O)Nc3ccccc3)c(C)o2)cc1 | -24% | 18%[59 µM] | ? | -9% | · | ·
O=C(Nc1ccc2c(c1)OCCO2)c1cccc2nc3ccccc3nc12 | ? | 14%[0.0925 µM] | 4.5µM* | 5% | · | ?
O=C1C=C(Nc2ccc(Cl)cc2Cl)CC(c2ccco2)C1 (centres undefined) | -6% | 50µM* | -2% | -1% | 5 | -25%
O=C(NNc1c2ccccc2nc2ccccc12)c1ccccc1O | 6.3µM*[quencher] | ? | 2.2µM* | -1% | 0 | ?
Cc1ccc(C(=O)CCC(=O)Nc2ccccc2C)c(C)c1 | · | 28% | · | · | 3 | 15%
COc1cc(OC)cc(C(=O)NCC(c2cccs2)S(=O)(=O)c2ccc(F)c(C)c2)c1 (centres undefined) | ? | 2%[12.7 µM] | -3% | -3% | · | ·
CC(=O)c1ccc2cccc3c2c1N=CN3C | -16% | 45µM* | -17% | -8% | -43* | ?
NNC(=S)NCc1cccnc1 | 4% | 1.4µM* | -3% | -4% | 0 | 63µM*
Cc1nnsc1C(=O)N/N=C/c1ccc2ccccc2c1O | -20% | 40µM* | 3.2µM* | ? | 4 | 6%
S=C(NCCc1ccccc1)NCc1cccs1 | -11% | 25%[59 µM] | -5% | -2% | 1 | -14%
CCC(=O)OC1(C)C(=O)C=C2C=C(c3ccc(C#N)cc3)OC=C2C1=O (centres undefined) | -4% | · | -10% | -8% | -1 | 1%
O=C1OC(c2ccccc2)=C/C1=C/N1CCCCC1 | -28% | ? | 28µM* | ? | 2 | ?
CCOC(=O)N1CCN(S(=O)(=O)c2ccc(C(=O)N(CCCN(C)C)c3nc4ccc(OC)cc4s3)cc2)CC1 | · | ? | · | · | 1 | -6%
SMILES | Tau fluor cs | G9a inh | Tau ThT inhib | Tau fibril FP | FBPA coupling cs | Sfp inh
COc1ccc(NC(=O)c2oc3ccccc3c2NC(=O)C2CCCCC2)c(OC)c1 | -28% | -1%[59 µM] | 3% | -3% | · | ·
COc1cc2c(cc1OC)[C@@H](Cc1ccc(OCCC#N)cc1)N(C)CC2 | · | 35µM* | · | · | -5 | 13%
COC(=O)C1C(=O)C(C(=O)/C=C/c2ccco2)C(=O)CC1(C)C (centres undefined) | -14% | · | -17% | -10% | 0 | 56µM*
COc1ccc(NC(=O)c2ccc(S(=O)(=O)N3CCCC3)cc2)cc1OC | · | 24%[12.7 µM] | · | · | · | ·
CCOc1ccc(S(=O)(=O)Nc2ccc3oc(C)c(C(=O)OCCOC)c3c2)cc1 | -30% | -22%[59 µM] | -12% | 2% | · | ·
O=C(NC(=S)Nc1cccc2cc(O)ccc12)c1ccccc1Br | · | 32µM* | · | · | · | 3%
Cc1ccc(N=Nc2c(N)[nH]n3c(=O)cc(-c4ccccc4)nc23)cc1 | ? | ? | 3.2µM* | 2% | 2 | 7%
COCC(=O)Nc1nc(-c2ccccc2)c(C)s1 | 0% | 45µM* | -6% | -3% | 0 | -2%
CCc1nn(CC(=O)Nc2c(C)cc(C)cc2C)c(=O)c2cc3sccc3n12 | 9% | ? | 8% | 8% | · | ·
CCOc1c(Br)cc(C2CC(=O)Nc3cc4c(cc32)OCO4)cc1OC (centres undefined) | -29% | ? | ? | 9% | · | ·
CCc1ccc(NC(=O)Nc2cc(C(=O)NCC3CCCO3)ccc2N2CC3CC(C2)c2cccc(=O)n2C3)cc1 (centres undefined) | · | ? | · | · | -1 | 10%
c1cc(SSc2ccncc2)ccn1 | · | 0.56µM* | · | · | -1 | 35µM*
Cc1nn(C)c2c1c(C(F)(F)F)cc(=O)n2C(C)C(=O)NCCC(C)C (centres undefined) | -5% | -7%[59 µM] | 0% | 0% | · | ·
Cc1ccc(/C=C2/C(=N)N3N=C(CC(=O)N4CCCC4)SC3=NC2=O)o1 | · | 32µM* | · | · | · | -5%
COc1ccc(-c2csc(Nc3ncccn3)n2)cc1C | · | 20% | · | · | 2 | 2%
Cc1ccc(C)c(N2N=C(C(=O)Nc3cccnc3)CCC2=O)c1 | · | 13%[12.7 µM] | · | · | · | ·
Cc1ccc(NC(=O)COC(=O)c2cc(Cl)ccc2[N+](=O)[O-])c(C)c1 | -19% | ? | -13% | -9% | 7 | -22%
